Laboratory results: ChEMBL document CHEMBL4513216, “Probing the Open Global Health Chemical Diversity Library for Multistage-Active Starting Points for Next-Generation Antimalarials” (ACS Infect Dis, 2020)
The whole screen tested about 65,000 compounds, of which about 2,100 (3.2%) showed an effect of 50% or more. The median lay at about -52%. The sample holds strong results, similar compounds and a random draw of the others, so the mix is not that of the screen.

test system: Plasmodium falciparum; assay: Screen against P. falciparum Asexual Blood Stage (ABS), at 5uM; type: functional, Dd2; settings: tested at 5 uM

| Structure (SMILES) | INHIBITION |
| --- | --- |
| O=S1(=O)NCC2(CCNCC2)COc2ccccc21 | -55.2% |
| COc1cccc(CNCc2cccnc2-n2cccn2)c1OC | 70.1% |
| CN(C)CCN1CC2(CCCN(c3ncc(Cl)cc3F)C2)CCC1=O (configuration not stated) | 82.8% |
| COCCN1C[C@H]2[C@@H](C1)N(C(=O)COc1ccccc1)CC[C@H]2OC | -98.8% |
| c1ccc(CCN2CCCC2c2cccc(Nc3nccs3)n2)cc1 (configuration not stated) | 77% |
| Cc1cnc(N2CCC3(CCCCN3C)C2)nc1 (configuration not stated) | -23.5% |
| O=C1CO[C@H]2CN(Cc3ccccc3Br)C[C@@H]2N1 | 7.05% |
| COc1cc(CN(CCCN(C)C)Cc2ccccn2)cc2c1OCO2 | 80.6% |
| CCN1C[C@H]2N(c3ncccn3)CCC[C@@]2(C(=O)NCC2CC2)C1 | -24.6% |
| COCCN1CCO[C@H]2CN(Cc3cccc(C)n3)C[C@H]21 | -18.3% |
| CCCN1CCC(NC(=O)c2ccc(F)cc2I)CC1 | 71.1% |
| c1cncc(COC[C@@H]2CCC[C@@]23CNCCO3)c1 | 23.4% |
| NC1CCc2nc(-c3ccncc3)nc(Nc3cccc(F)c3)c2C1 (configuration not stated) | 84.2% |
| CC/C=C(/C)C(=O)NS(=O)(=O)c1ccc(C#N)c(C(F)(F)F)c1 | -159% |
| CN(C)Cc1cncc2c1CCN(CC(=O)N(C)C)C2 | -114% |
| CC(C)c1ccccc1OCCNC(=O)N1CCC2(CC1)OCCO2 | -63.2% |
| Cc1ccc(C(=O)N2C[C@H]3CN(Cc4csc(C)n4)C[C@H]3C2)cn1 | -173% |
| Cc1ccc(N2C[C@@H]3OCCN(Cc4c(C)noc4C)[C@@H]3C2)nn1 | 6.3% |
| Cc1noc(C)c1CN1C[C@@H]2CCCO[C@@H]2[C@H](NS(C)(=O)=O)C1 | -59.8% |
| Cc1cccc(CN2C(=O)C[C@H]3[C@@H]2CCN3Cc2nccs2)n1 | -3.26% |
| COc1cc(CNC(C)Cn2cccn2)cc(OC)c1OC (configuration not stated) | -12.2% |
| CC(C)(N)C(=O)N1CCCC1c1cncc(Oc2ccccc2)n1 (configuration not stated) | 78.6% |
| CC(C)N1CCCCC1c1nc(N(C)C)ncc1I (configuration not stated) | 72% |
| c1ccc2sc(N3CCCN(c4ncnc5c4CCNC5)CC3)nc2c1 | 85.2% |
| Cc1ncc(CN2CCN(C(=O)N(C)C)[C@@H]3CS(=O)(=O)C[C@@H]32)cn1 | -106% |
| O=C(C1CNCCO1)N1CCCC(c2ccccc2)(c2ccccc2)C1 (configuration not stated) | 79.5% |

| Structure (SMILES) | INHIBITION |
| --- | --- |
| O=C(CN1CCCC(c2ccn[nH]2)C1)Nc1nncs1 (configuration not stated) | 89.1% |
| CN1CCCc2c1nc1c(c2N)CCCC1 | 75.8% |
| COCCCN1CCCC12CCN(c1ncccn1)CC2 | -22.9% |
| Cc1cc(C)c2[nH]c(C)c(CC(=O)N(C)CCN(C)C)c2c1 | 61.9% |
| CC1CN(C)CCN1C(=O)Cc1cc(Cl)c2c(c1)OCCO2 (configuration not stated) | -23.7% |
| c1ccc(-c2cc(CN3C[C@H]4CC[C@H]3C4)on2)cc1 | 5.39% |
| CCCOc1ccccc1CN[C@@H]1CCC[C@H]1Cc1cc(C)no1 | 84.9% |
| Cc1nc(CN2CCOC3(CCCC3)C2)no1 | -138% |
| CS(=O)(=O)c1ccc(CC(=O)N2CCN3CCNC(=O)C3C2)cc1 (configuration not stated) | -50.4% |
| O=C(c1ccoc1)N1CCO[C@@H]2CNC[C@@H]21 | -14.6% |
| NC(=O)CN1CCCN(C(=O)Cc2cccc(C(F)(F)F)c2)CC1 | -122% |
| CC(C)Oc1ccc(C(O)CNCc2ccccc2C(F)(F)F)cc1 (configuration not stated) | 83.2% |
| Cc1cccc(CN2CCN3C(=O)NC[C@H]3C2)n1 | -4.56% |
| O=C(c1cscn1)N1CCC2(CN(Cc3ccncc3)C2)C1 | -48% |
| Cc1cc(C)cc(OCC(=O)N2CCCN(CC(N)=O)CC2)c1 | -21.7% |
| C=Cc1cccc(CN2C[C@@H](CN(C)CC)[C@@H](CO)C2)c1 | 87.6% |
| Cc1ccccc1CC(=O)N1C[C@@H](O)[C@H](N2CCN(C)CC2)C1 | -87.9% |
| CC(O)CN1CCN(C(=O)Cc2ccccc2Cl)CC1 (configuration not stated) | -179% |
| Fc1ccc(COCC2CCN(Cc3ccccn3)CC2)cc1 | 78.8% |
| COc1ccnc(N2C[C@H]3CC[C@@H](C2)N(CC2CC2)C3)n1 | 4.16% |
| CN(C)CCNC(=O)CCn1ncc2c(Cl)cccc21 | 71% |
| NC1(c2nc(-c3ccccc3)cc(=O)[nH]2)CCCCC1 | -0.415% |
| Cc1cc(CN2CC[C@H]3OCC[C@@]3(C(=O)N3CCOCC3)C2)no1 | -53.6% |
| Cc1cccc(CN2CC3C[C@]3(NC(=O)c3ccoc3)C2)n1 (some centres not stated) | -67.9% |
| c1ccc(O[C@@H]2CC[C@H]3[C@H]2OCCN3CC2CCOCC2)nc1 | -83.6% |
| CCc1[nH]c2c(CNc3nc(C)cc(NC)n3)cc(C)cc2c1C | 89% |

| Structure (SMILES) | INHIBITION |
| --- | --- |
| Cc1nc(C)c(CC(=O)N2CCN(CC(C)C)CC2)c(=O)[nH]1 | -137% |
| Cc1noc(C)c1CNCc1ccccc1N(C)C1CCN(C)CC1 | 73.6% |
| O=C(c1ccnnc1)N1C[C@@H]2OCCN(CCN3CCCC3)[C@@H]2C1 | -53.7% |
| c1ccc2c(c1)C(NC1CCCC1)CC21CCNCC1 (configuration not stated) | 75.7% |
| CC(C)CNC(=O)[C@H]1C[C@H]2CN(Cc3cccnc3)C[C@@H]1O2 | -30.9% |
| O=C(COc1cccc(F)c1)N1C[C@@H](O)[C@H](N2CCCC2)C1 | -133% |
| Cc1cc(CN2CC[C@H]3C[C@H](C(=O)N(C)C)O[C@@H]3C2)no1 | -20.9% |
| O=C(C1CCOC1)N1CCC2(CCCNC2)CC1 (configuration not stated) | 0.28% |
| CN(C)[C@@H]1CCN(C(=O)Cc2cccs2)[C@H]1Cc1ccncc1 | -51.7% |
| COc1ccc(CC(C)(O)CNC(=O)c2cccs2)cc1 (configuration not stated) | 89.1% |
| CCc1noc(CN2CCN(C(=O)Cc3ccc(F)cc3)CC2)n1 | -9.72% |
| COc1cc(CNC(c2ccccc2)c2nccn2C)cc(OC)c1 (configuration not stated) | 75.5% |
| CNC(=O)CN1CCOCC2(CCCN(Cc3cccnc3)C2)C1 (configuration not stated) | -8.58% |
| CNC(=O)[C@@H]1C[C@H]2CN(Cc3c(C)noc3C)C[C@H]2N1C(C)C | -39.8% |
| CC(C)(C)n1ncc2c1NC(=O)CSC2c1ccc2c(c1)OCCO2 (configuration not stated) | -24.5% |
| CC(C)N1C(=O)C2(CCN(C)CC2)c2cc(F)ccc21 | -10.7% |
| CO[C@@H]1CCN(Cc2cccs2)[C@@H]2CN(Cc3ccncc3)C[C@@H]21 | 53.8% |
| CCC[C@H]1CN(c2nc(CO)cs2)C[C@@H]1NC(=O)C1(COC)CC1 | 71.7% |
| Cc1cc(CN2CC[C@H]3[C@H]2CCN3C)oc1C | 43% |
| CCC(O)CN1CCN(C(=O)Cc2cc(C)ccc2OC)CC1 (configuration not stated) | -68.2% |
| CC(C)N1CCCC1c1nc(N(C)C)ncc1I (configuration not stated) | 70.7% |
| CC(NCC1CCN(CCO)CC1)c1ccc(F)c(Cl)c1 (configuration not stated) | 84.1% |
| c1cc(CN2CCSC3(CCCCC3)C2)no1 | -170% |
| COc1ccc(CN2C[C@H]3CN(c4cncnc4)C(=O)[C@H]3C2)cc1 | -49.1% |
| COCCN1CCOCC12CCN(C(=O)c1ccncc1)CC2 | -98.9% |
| Cc1ccc2c(c1)C(NC(C)C)CC21CCNCC1 (configuration not stated) | -41.2% |

| Structure (SMILES) | INHIBITION |
| --- | --- |
| Cc1cn2c(n1)C(CNCc1ccc(C)s1)CCC2 (configuration not stated) | 91.1% |
| CC(c1ccccc1F)N1CCN(C(=O)Cc2ccncc2)CC1 (configuration not stated) | -41.8% |
| CC1CCN(C[C@H]2CN3CC[C@H]2C[C@@H]3CNC(=O)c2ccco2)CC1 | -36.5% |
| Cc1cccc(CN2C[C@@H]3OCCN(S(=O)(=O)N(C)C)[C@@H]3C2)n1 | -43.1% |
| Cc1nc(CN2CCOC3(CCCC3)C2)oc1C | -101% |
| O=C(C1CCC1)N1CCO[C@@H]2CNC[C@@H]21 | -39.2% |
| CCN1CCN(S(=O)(=O)c2cc(Cl)c(Cl)cc2C)CC1 | 70.9% |
| O=C1[C@H]2CN(Cc3ccco3)C[C@H]2CN1c1cncnc1 | -54.3% |
| Fc1ccc(CN2CCCC(c3cc4ncccc4[nH]3)C2)cc1 (configuration not stated) | 82.3% |
| CN1C(=O)C2(CCNCC2)c2cc(F)ccc21 | -85.9% |
| Cn1cc(CN2CCCC(CCc3c(F)cccc3F)C2)cn1 (configuration not stated) | 79.3% |
| Cc1cccnc1N1CC2(CCN(Cc3cnn(C)c3)C2)C1 | 23.4% |
| CC(=O)c1cn(CC(=O)N2CCC3(CC2)OCCO3)c2ccccc12 | -61.4% |
| Cc1nc[nH]c1CN(C)CC1CCCN(CCc2ccc(Cl)cc2)C1 (configuration not stated) | 82.9% |
| CS(=O)(=O)c1ccc(-c2cc(O)cc(CCC3CCCCN3)c2)cc1 (configuration not stated) | 70.3% |
| O=C(Nc1ccc(Cl)cn1)c1cncc(C2CCNCC2)n1 | 70% |
| CN[C@@H](C)C(=O)N(Cc1cccc(C)c1)Cc1ccccc1OC | 83.6% |
| Cc1noc([C@@H]2C[C@H]3CN(Cc4cc(C)on4)C[C@H]3O2)n1 | -92.2% |
| CNS(=O)(=O)c1cccc(C(C)NCc2ccccc2OC)c1 (configuration not stated) | 86.6% |
| Cc1cnc(N2CC[C@H]3[C@H](C[C@@H](CN(C)C)N3C)C2)nc1 | -51.8% |
| Cc1ccc2c(c1)CCC21CCN(CCO)CC1 | 15.4% |
| O=C(c1ccc[nH]1)N1CCC2(CCCN2Cc2cccnc2)CC1 | -9.26% |
| Cc1cc(CN2C[C@@H]3CCCO[C@@H]3[C@H](N(C)C(C)C)C2)no1 | -18.2% |
| c1cc(CN2C[C@@H]3OCCN(CCN4CCCC4)[C@@H]3C2)ccn1 | -104% |
